Source: the supplement of paper PMC11417369
Over roughly 25,000 sequences, “ln(normalized median fluorescence intensity)” has its median near 9.7; the highest 2% begin near 11. This is one part of a sample in which the highest values are shown more often than they occur.

tested on: PfAP2-HC AP2 domain (GST-tagged); assay: gcPBM binding intensity (ln(normalized median fluorescence intensity)); higher = stronger DNA binding
Outline: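 Binding intensity values are the highest Masliner-normalised natural-log median intensity among replicate spots of either probe orientation. The binding step lasted 1 h in 1× PBS with 1% milk, 0.2 mg/ml BSA, 0.5% salmon testes DNA and 0.03% Triton X-100, using GST-tagged P. falciparum DNA-binding domains expressed in E. coli on an Agilent 4 × 180k array of primer-extended double-stranded 36-bp intergenic genomic probes plus negative controls. Alexa488 anti-GST antibody and a 488 nm scan detected bound protein.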

Sequence | gcPBM binding intensity (ln)
ATAGTATACAGACACACACACACACCGATATATATA [CACACA_site8511] | 10.7
AAAAAAAAAAAAAACACACATACACGCCCACCCATA [CACACA_site3391] | 10.4
ATAAAATGCGCAAACACACACAAAAAAAAGATATAT [CACACA_site6875] | 10.2
TAAAGAAAAAGAGAATGTACATGAGAAAAGTATACT [XGTACX_site7472] | 9.79
CAAGGAACCAGACACACACACATAAATGTATATATA [CACACA_site752] | 10.2
ATCAAGCACGGACACACACACACACCCAGACCCCCA [CACACA_site4360] | 10.6
GTATGTATAATATACACACTCACAAGCATTCAAATA [CACACA_site267] | 9.76
TTTTTATTTATTAATACACACACACCCACCCACAAA [CACACA_site7965] | 10.4
GATATGTTTTCCTAGGTTCATGATGATAGGTAGTTT [XGTACX_negctrl_site217] | 9.83
GACATAGTCATATACTGTACTTTATATTATTGTGTA [XGTACX_site6636] | 9.66
ACCTAAAAGGTATAATATATAAATAAAAAAAAAAAT [CACACA_negctrl_site134] | 9.72
AAAACAAACAGACACACACACATATATATATATATA [CACACA_site3655] | 10.8
TATCATATATTATATGCACACATGTTTTTCAAGAAT [CACACA_site1892] | 9.74
TATACACCCGGACACACACACATATATATATATATA [CACACA_site5030] | 10.3
AGAAAATACACGCATACACACACACCCACCCACATA [CACACA_site8115] | 11.3
ACTAATATGTATATATATATATATATATATATATAT [CACACA_negctrl_site141] | 9.58
ATAAATATATTTCACGCACACACACCCCAAATAAAT [CACACA_site9272] | 10.4
AAAAAAACATGAAACACACACAAATATTTATTTATA [CACACA_site6967] | 10.2
TATTTCATCTTTTAAGAAGGTACCCATATGTCATAT [GTGCAC_negctrl_site403] | 9.57
ATATGTACATATCTCATGCACTTAACAAAAAAAAAG [GTGCAC_site9898] | 9.56
CATATACAGAAACACACACACACATAAATAAATATA [CACACA_site1343] | 11
TATATACATAGACACCCACACACAAAAAAAAAAAAA [CACACA_site8186] | 10.2
TAAACATACAGATACACACACACACCCACAGAGACA [CACACA_site4429] | 10.6
GAAGTATTATTAAAGCTGCACTTTTCTAAAATAAAC [GTGCAC_site9429] | 9.5

Sequence | gcPBM binding intensity (ln)
ATAATATGAAAACACACACACACACTAGAAAAAAAA [CACACA_site5153] | 10.9
CATATACACCAACACACACACACACCCACAAAAAAA [CACACA_site496] | 11.3
TCTTAATTTGTTATATGTACATAATATAATTGTATA [XGTACX_site5184] | 9.55
AAAAAAAAAAAGCACACACACATATGCGTATATATA [CACACA_site954] | 10.9
ACACAAAAAATAAAAATATATATATATTATATATAT [CACACA_negctrl_site1489] | 9.75
CAAAGACACAAACACACACACACATACATACATACA [CACACA_site453] | 11.3
TAAATAAATTTATACACACACACACGGATATAAATA [CACACA_site6532] | 10.6
TATATGTTATATTTAACACACATATAAGGTACATAT [CACACA_site612] | 9.83
TGCTATTTTTTCCTTTTTTTGTATCACAATCATATA [CACACA_negctrl_site1576] | 9.74
AAAAGATAATTATGCACACACACACCCCCACCCAAC [CACACA_site2570] | 10.9
AATATTCGTAATTGATGTACTTGTAATTCATACATT [XGTACX_site8314] | 9.67
AAAAAAAAAAAACACACACACACACCCATATATAAA [CACACA_site1170] | 11.1
TTTTGTTGTATGATAATTCTTTTATCAATATGTCTT [TGCATGCA_negctrl_site567] | 9.63
ATGTTATAATTTAGTGTGCACATATTAAGAGGAACA | 10.1
AATAGCTAGCTGTGCACACAAACATATTTTCCAAAT [CACACA_site880] | 9.91
TAATATCATTTATGGGGTACCTCCTATTCTTATTTA [XGTACX_site1839] | 9.64
TAGTATCAATCTTATACATGCATAAAATAATTATAA [TGCATGCA_site1052] | 9.53
GGATATAACAAACACACACACACATATATATATATT [CACACA_site4141] | 11.2
CATATACATACACATACACACATACAGACATACACA [CACACA_site6919] | 10.2
ACATTATGCCATAAATGTACACATACATATACACAG [XGTACX_site1330] | 9.66
ACATCAAGCAGACACACACACACACCCACCCACCCA [CACACA_site8012] | 11.5
GGAAGGATATAACATACACACACACCCATATATATA [CACACA_site9376] | 10.3
AAAACAGACAAACACACACACACATATATATATATA [CACACA_site3393] | 10.6
TATACGCATATATAAACACACAAAAAAAAAAAAAAA [CACACA_site2026] | 9.43

Sequence | gcPBM binding intensity (ln)
ATATTTTTTTCATAGACACACACAATATATCTGTTT [CACACA_site8993] | 10.1
ATGCATAAAAGAAATACACACATAAATATATAAATA [CACACA_site2163] | 9.99
GAGTTTTAATGTAATAGTACTTTAATTATTATATAT [XGTACX_site4527] | 9.7
AAAAAATATAAAAAAACACACAAAAAAAAAAAAAAA [CACACA_site1382] | 9.71
GCCGCACCCAGATACGCACACAAGAAAAAAATATTC [CACACA_site3456] | 9.8
CACCCATACACATACAAACACACATTCTATATATAT [CACACA_site1600] | 10.1
AGTATATAAAATACTGTATCGATGGGGGAGGGCGCA [CACACA_negctrl_site1612] | 9.91
CAAAAGAAGGTAAACACACACACACCCATACAAAAA [CACACA_site3765] | 10.7
ATATAAGAAAAGCACACACACACAAAAAAAAAAAAA [CACACA_site2827] | 11.1
CTTATACATTATTAACGTACATGTTATATGAATAAC [XGTACX_site5752] | 9.6
ATAAAATGAACAAACACACACACATATATATATATA [CACACA_site2402] | 10.9
AAAAAAAACATACATACACACACATAAATATATATA [CACACA_site8864] | 11.4
GAATATAAACATATTACACACATCTATCTGTACATT [CACACA_site5114] | 9.97
AATTTTTTTTTTTTTTTTTTTTATATATGTGTGTGT [XGTACX_negctrl_site129] | 11
AAAAAAAAAAGACACACACACACACGCATATACATA [CACACA_site7289] | 10.7
TATATATATAGACACACACACATATAAATAAATAAA [CACACA_site444] | 10.4
AAGTATTACAACCACACACACACCTATATATCATAG [CACACA_site7878] | 11
AAAAAAAAAAAACACACACACACAAATATATAAAAA [CACACA_site1171] | 10.6
CACACGCACGAACACACACACACACGCACGCACATA [CACACA_site6305] | 10.7
AATAAAAAAAAAAAAAAAAAAAAAAAGACACTAAAA [CACACA_negctrl_site1075] | 9.53
AACACAGATAAATTAACACACACACCCATATATATA [CACACA_site9310] | 11.2
ATAGACAGCGCACAAACACACAAACACGCACGCACA [CACACA_site6349] | 10.2
AAAAAAATAAAACACACACACAAAAAAATAAAAATA [CACACA_site465] | 10.8
ATTATATATATCAGGTGTACGTAAAAAAAATGGACG [XGTACX_site1028] | 9.88

Sequence | gcPBM binding intensity (ln)
AGCATTTTAAAAGAAAAAAAAAAAAAAAAAAAAATA [GTGCAC_negctrl_site723] | 9.17
TTTTATTATTTTTGTTGTACAGTATACTGTATGATT [XGTACX_site5359] | 9.69
GTTACACCAACAAACACACACACACCGACACCCAAA [CACACA_site5361] | 10.6
TTTCAAAAAAATAATGTGCACATTAGAAAATAAATA [GTGCAC_site9416] | 9.78
CACAGACACGGACACACACACACACCCAGACACATA [CACACA_site4357] | 11.6
AATAGTACAAAAAAAAAAAAAAAAAAAAAAAAAAAA [CACACA_negctrl_site1376] | 8.9
ATATATTTATATATATGTACATATTATGTTAAGAAA [XGTACX_site1111] | 9.69
AAATACTTATTCGTGGTGCAACAATTTTAAAAATTA | 9.49
AAGGTAAACGGACACACACACATACAAAAAAAAAAA [CACACA_site5961] | 11.3
GTAAGTTTGAATACACGTACAAATTTATTAAAGTCC [XGTACX_site6722] | 9.72
CTCCTTTCAAAAAAATGTACATGTTTACATTTCAAG [XGTACX_site7342] | 9.55
AATAAGTAACAAAATACACACATATATATAATTATA [CACACA_site1837] | 10.1
TACACGCATAAACACACACACACACCCATATATATA [CACACA_site8114] | 11.3
CTAAAATACGAACACACACACACATATAAATAAATA [CACACA_site7872] | 11.2
AAAAAAAAAAAAAACACACACACACGCATAAATATA [CACACA_site6217] | 11.5
AAAAACCATTCGCACACACACATAATCTATAATATA [CACACA_site6782] | 11.1
TATATATCAAGACACACACACATATATTTATTTATA [CACACA_site7733] | 11.2
TTCCCATGTAATATTAAACACACACCCATATAACAC [CACACA_site7905] | 10.5
AAAACTTTTAGTTATACACACAACATAGAAAATATT [CACACA_site6287] | 9.84
AATATTATATTTTATTGTACTAATAAAAATATATGC [XGTACX_site5435] | 9.43
ATTATGCACCAACACACACACACACTCCTAAAAAAT [CACACA_site8822] | 11
